Source: PubChem BioAssay (several laboratories)
Sampled rows, rich in hits. Any-hit rate of the full collection: about 0.82%.
C-LANA FP: KSHV C-LANA DNA binding inhibition. 0.078% of 340,000 active. MBP-C-LANA/FAM-LBS DNA binding, fluorescence polarization. inhibition, % at 9 µM;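 active means highest replicate inhibition at or above 60% at 9 µM, even if other replicates fall short; inactive means all replicates below 60% inhibition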;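 further: 0% = neutral control wells and 100% = 4 µM acridine orange control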
RTF Ca sens inh: cardiac RTF calcium desensitization. IANBD-labeled cardiac RTF, Ca2+ fluorescence. P19429+P45379. 0.12% of 340,000 active. AID 493244. inhibition, % at 7.15 µM;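 active means inhibition above the mean inhibition of all tested compounds plus 3 SD, cut at about 17% in these data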;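 further: assay run at fixed EC70 calcium of 1.6 mM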
cardiac RTF act: increases calcium sensitivity of human cardiac regulated thin filaments. P19429+P45379. IANBD-labeled TnC RTF fluorescence at EC20 calcium; 0% EC20 calcium, 100% full calcium. activation, % at 7.2 µM. 0.24% of 340,000 active. AID 493008;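 active means activation above the mean over all tested compounds plus 3 SD, cut at about 30% in these data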;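 further: rise in fluorescence read as greater calcium sensitivity of cardiac thin filaments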
eLon inh: E. coli protease La inhibition; purified E. coli Lon protease, fluorescence polarization; inhibition, % at 7.94 µM; 0.42% of 360,000 active; in the data active means inhibition above about 13%, passing the limit was not always enough;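 further: 0% = enzyme with probe and DMSO and 100% = no enzyme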
Target sequence (P0A9M0 whole entry, looked up): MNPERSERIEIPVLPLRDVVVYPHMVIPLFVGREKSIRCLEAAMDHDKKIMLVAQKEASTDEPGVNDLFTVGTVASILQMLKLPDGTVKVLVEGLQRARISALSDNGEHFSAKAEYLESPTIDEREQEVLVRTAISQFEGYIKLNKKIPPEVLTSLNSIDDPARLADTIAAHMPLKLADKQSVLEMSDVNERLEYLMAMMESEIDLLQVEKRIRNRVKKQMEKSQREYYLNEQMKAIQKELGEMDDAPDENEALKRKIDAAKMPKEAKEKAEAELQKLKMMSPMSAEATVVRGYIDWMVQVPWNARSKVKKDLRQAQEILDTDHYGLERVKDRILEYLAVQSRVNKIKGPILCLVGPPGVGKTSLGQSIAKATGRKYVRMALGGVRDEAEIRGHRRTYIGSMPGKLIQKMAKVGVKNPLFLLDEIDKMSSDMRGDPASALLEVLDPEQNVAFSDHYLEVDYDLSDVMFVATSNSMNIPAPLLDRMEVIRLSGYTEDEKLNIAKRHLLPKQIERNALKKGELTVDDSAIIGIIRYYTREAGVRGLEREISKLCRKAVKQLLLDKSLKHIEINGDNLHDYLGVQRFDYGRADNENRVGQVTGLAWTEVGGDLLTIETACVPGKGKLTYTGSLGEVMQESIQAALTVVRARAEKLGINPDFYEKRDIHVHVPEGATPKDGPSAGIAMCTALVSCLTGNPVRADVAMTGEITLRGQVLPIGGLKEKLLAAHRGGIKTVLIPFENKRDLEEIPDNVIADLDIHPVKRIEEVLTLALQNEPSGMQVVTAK
Keap1 Nrf2 FP: inhibitors of human Keap1-Nrf2 protein-protein interaction. Keap1 Kelch-Nrf2 peptide fluorescence polarization, 1536-well. 0.15% of 340,000 active. inhibition, % at 9.4 µM; in the data active means inhibition above about 12%;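 further: human Keap1 Kelch domain with fluorescein labeled Nrf2 9mer peptide probe; 0% = neutral control wells and 100% = peptide positive control; higher means more block of Keap1 binding to Nrf2 peptide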
Keap1 TSA: binders of human Keap1 Kelch domain | shares compounds with Keap1 Nrf2 FP | Keap1 Kelch thermal shift, delta Tm; stronger effect = higher value | max delta Tm, degrees C | 8% of 400 active; in the data active means max delta Tm above about 0.48 degrees C
Sypro dye melt: shifts Sypro Orange melt without protein, a false positive | shares compounds with Keap1 Nrf2 FP | Sypro Orange dye-only thermal melt, no protein, delta Tm; top dose 26 µM | delta Tm, degrees C (concentration not given with the values) | 140 tested, under 10 active;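 active means at highest dose tested, delta Tm positive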
E coli Lon conf: E. coli Lon inhibition confirmation. shares compounds with eLon inh. purified E. coli Lon, fluorescence polarization. inhibition, % at 7.94 µM. 31% of 1,400 active. AID 602230; in the data active means inhibition above about 16%;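 further: 0% = enzyme with probe and DMSO and 100% = no enzyme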
The depositor's hits bear a star; i = inactive; x = not tested or not shown; + = active, no number.

SMILES | C-LANA FP | RTF Ca sens inh | cardiac RTF act | eLon inh | Keap1 Nrf2 FP | Keap1 TSA | E coli Lon conf | others
O=C(COC(=O)c1ccc([N+](=O)[O-])s1)Nc1cccc(S(=O)(=O)NC2=NCCCCC2)c1 | 6 | 2 | -1 | -6 | 53* | -0.13 | x
COc1ccc(OC)c(C(=O)c2coc3ccc(O)c(CN(C)C)c23)c1 | 9 | -4 | 1 | 2 | 19* | -0.11 | x
CCN(CC)C(=O)C1c2ccccc2Oc2ccccc21 | 77* | 2 | -8 | + | 39* | -0.12 | -51
O=C(COC(=O)C1CCN(S(=O)(=O)c2cccs2)CC1)c1ccc2c(c1)OCCO2 | 0 | -10 | 12 | 15* | -5 | x | -2
C=CCn1cccc(C(=O)Nc2ccc(OC)c(Cl)c2)c1=O | -2 | -8 | 32* | -1 | 48* | -0.06 | x
COc1ccc(/C=C/C(=O)OCC(=O)N2c3ccccc3CC2C)c(OC)c1 (stereo unspecified) | x | x | x | 14* | x | x | -4
CN(Cc1cnn(-c2ccccc2)c1)C(=O)c1cccc(S(=O)(=O)Nc2ccccc2F)c1 | x | x | x | -1 | x | x | x
NC(=O)c1ccc2c(c1)S(=O)(=O)c1ccccc1C2=O | 5 | -8 | 0 | -7 | 2 | x | x
CSc1ccc(/C=C/C(=O)OCC(=O)N2CCN(c3ccccc3)CC2)cc1 | 1 | -4 | 1 | 1 | 3 | x | x
CCCCNc1c2c3c(cccc3n(C)c1=O)C(=O)c1ccccc1-2 | 71* | i | + | 188* | 58* | 0.25 | 101*
O=S1(=O)C[C@H](N2CCN(CCO)CC2)[C@@H](COCc2ccccc2)N1 | x | x | x | 1 | x | x | x
Cn1c(=O)c(N)c2c3c(c(Br)ccc31)C(=O)c1ccccc1-2 | 124* | i | + | + | 31* | 0.07 | +
N#Cc1ccc(C(=O)N2CCC3CC2c2cc(N4CCCCC4)ccc23)cc1 (stereo unspecified) | x | x | x | 0 | x | x | x
COc1ccccc1N1CCN(S(=O)(=O)CCNC(=O)C2CC(=O)N(c3ccccc3)C2)CC1 (stereo unspecified) | -1 | -2 | 0 | 3 | -2 | x | x
CCNC(=O)C1(C)CCCN1Cc1c(F)cccc1F (stereo unspecified) | x | x | x | -14 | x | x | x
Cc1ccc(C(=O)NCCN2CCC(n3c(=O)[nH]c4ccccc43)CC2)cc1 | x | x | x | 2 | x | x | x
CCCNS(=O)(=O)c1ccc(OCC(=O)Nc2ccc3c(c2)OCCO3)cc1 | -1 | -4 | 10 | 5 | -8 | x | x
COc1ccc(C=Nc2cccnc2N)cc1 | 14 | -101 | 11 | + | 23* | -0.2 | -14
COc1ccccc1-c1noc2c1C(=O)N(Cc1cn(C3CCCC3)nn1)CC2 | x | x | x | 1 | x | x | x
O=C1NC(=O)/C(=C/c2ccccc2Cl)N1 | -1 | -6 | 3 | 2 | 112* | -0.15 | x
Oc1cc(NCCN2CCOCC2)cc2cccnc12 | 11 | -10 | 0 | 3 | 18* | -0.12 | x
O=C(COC(=O)CN1C(=O)c2ccccc2C1=O)Nc1ccccc1C(F)(F)F | x | x | x | -2 | x | x | x
Cc1cc2nc3c(=O)n(C4CCCCC4)c(=O)[nH]c3nc2cc1N | 97* | i | 566* | 75* | 48* | -0.03 | 115* | Sypro dye melt=-25
O=C(c1ccco1)N1CCC2CC1c1c(Cl)cccc12 (stereo unspecified) | x | x | x | 3 | x | x | x
COC(=O)[C@H](CC(C)C)NC(=O)CC[C@H]1O[C@@H](n2cc(C)c(=O)[nH]c2=O)C[C@@H]1O | x | x | x | 3 | x | x | x
SMILES | C-LANA FP | RTF Ca sens inh | cardiac RTF act | eLon inh | Keap1 Nrf2 FP | Keap1 TSA | E coli Lon conf | others
Cc1cc(=O)c2c([nH]1)c(C)cc1[nH]c(C)c(C)c12 | 51 | -33 | 22 | -112 | 25* | -0.16 | x | Sypro dye melt=-26
NC(Cc1ccc(F)cc1)c1csc(Nc2ccc(C(=O)c3ccccc3)cc2)n1 (stereo unspecified) | x | x | x | 0 | x | x | x
COc1ccc(NC(=O)NS(=O)(=O)c2ccc(C)cc2)cn1 | 104* | -491 | 348* | 87* | 77* | -0.13 | 28*
CCOc1ccc(NC(=O)COC(=O)CCN2C(=O)C3CC=CCC3C2=O)cc1OCC (stereo unspecified) | 22 | -13 | 17 | 4 | 45* | 0.15 | x
O=C(O)c1ccc2c(c1)C(=O)/C(=C/c1ccccc1)C2=O | 19 | -13 | 0 | 8 | 2 | x | x
CCN(CC)C(=O)C1=C(C)N(Cc2ccccc2)C(=O)C(CC(=O)NC2CCCC2)C1 (stereo unspecified) | x | x | x | -9 | x | x | x
Cc1ccc(-c2nc3sc(C#N)c(N)n3c(=O)c2C#N)cc1 | 4 | -43 | 29 | -4 | 14* | -0.05 | x
C=CCOn1c(=O)c(-c2cc3ccccc3o2)[n+]([O-])c2ccccc21 | 8 | -10 | 6 | 17* | -5 | x | -213
O=C1c2ccccc2-c2onc3ccc(N4CCCC4)c1c23 | 12 | i | 396* | 160* | 16* | 0.22 | -21
O=C(OCN1C(=O)c2ccccc2C1=O)C1CCCCC1 | 0 | -9 | -6 | 2 | 1 | x | x
Cc1ccc(S(=O)(=O)N2CCCCC2)cc1NC(=O)c1ccc(=O)[nH]c1 | x | x | x | -15 | x | x | x
Oc1ccc2c(c1)OCC1(O)Cc3cc(O)c(O)cc3C21 (stereo unspecified) | 19 | -3 | 13 | + | 18* | -0.11 | +
CC(C)(C)c1cc[n+](-c2[nH]c(=O)sc2/C=N/NC([S-])=Nc2ccccc2)cc1 | 51 | -127 | 81* | 165* | 31* | -0.09 | 71* | Sypro dye melt=-23
O=C(O)c1cccc(N/N=C/c2ccc(OC(F)(F)F)cc2)c1 | 1 | 1 | -2 | -4 | 3 | x | x
CCCCN(C(=O)COC(=O)c1sccc1C)c1c(N)n(CCC)c(=O)[nH]c1=O | x | x | x | -5 | x | x | x
COc1ccc(NC(=O)c2cc(C3CCCCN3C(=O)c3ccccc3)on2)c(C)c1 (stereo unspecified) | x | x | x | 3 | x | x | x
S=C(SSC(=S)N1CCOCC1)N1CCOCC1 | x | x | x | -1 | x | x | x
CCNc1ccc2noc3c2c1C(=O)c1ccccc1-3 | 65* | i | + | + | 21* | 0.83* | 183*
COC1=CC(C)C2CC3OC(=O)CC4C(C)=C(OC)C(=O)C(C2(C)C1=O)C34C (stereo unspecified) | x | x | x | -8 | x | x | x
Cc1cc[n+](-c2[nH]c(=O)sc2/C=N/NC([S-])=Nc2ccccc2)cc1C | 48 | -66 | 51* | 95* | 32* | 0.02 | 33*
Cc1cccc(N2CCN(C(=O)c3[nH]c(C(F)(F)F)nc3-c3ccccc3)CC2)c1C | x | x | x | 8 | x | x | x
COCCCNc1nc(N)c([N+](=O)[O-])c(Nc2cc(OC)ccc2OC)n1 | 16 | x | x | 0 | 38* | -0.08 | x
